This excerpt belongs to a sample that is enriched for hits.
IL-1B inflam inh: inhibitors of inflammasome signaling (IL-1 beta secretion); THP-1 LPS/ATP IL-1B secretion, AlphaLISA, 16 h; hits give low values; activity change, % at 57.5 µM; 4.7% of 360,000 active; in the data active = activity change below about -50%; inconclusive = mostly about -30% to -49%
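Secreted IL-1B measured by AlphaLISA bead assay after 16 h compound exposure of THP-1 cells; compounds (final up to 57.5 uM) added 1 h before LPS (250 ng/mL) and ATP (1.25 mM) stimulation; lower signal means less secretion.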
ALOX12 inh: blocks human arachidonate 12S-lipoxygenase; P18054; Potency, µM (doses to about 108 µM), for the others: top-dose activity change, negative = inhibition, most hits filed as inhibitors; purified 12hLO, xylenol orange hydroperoxide absorbance; 1.1% of 580,000 active; AID 1671190; also: potency is read from the fitted curve at half-maximal effect
Target sequence (P18054 whole entry, looked up): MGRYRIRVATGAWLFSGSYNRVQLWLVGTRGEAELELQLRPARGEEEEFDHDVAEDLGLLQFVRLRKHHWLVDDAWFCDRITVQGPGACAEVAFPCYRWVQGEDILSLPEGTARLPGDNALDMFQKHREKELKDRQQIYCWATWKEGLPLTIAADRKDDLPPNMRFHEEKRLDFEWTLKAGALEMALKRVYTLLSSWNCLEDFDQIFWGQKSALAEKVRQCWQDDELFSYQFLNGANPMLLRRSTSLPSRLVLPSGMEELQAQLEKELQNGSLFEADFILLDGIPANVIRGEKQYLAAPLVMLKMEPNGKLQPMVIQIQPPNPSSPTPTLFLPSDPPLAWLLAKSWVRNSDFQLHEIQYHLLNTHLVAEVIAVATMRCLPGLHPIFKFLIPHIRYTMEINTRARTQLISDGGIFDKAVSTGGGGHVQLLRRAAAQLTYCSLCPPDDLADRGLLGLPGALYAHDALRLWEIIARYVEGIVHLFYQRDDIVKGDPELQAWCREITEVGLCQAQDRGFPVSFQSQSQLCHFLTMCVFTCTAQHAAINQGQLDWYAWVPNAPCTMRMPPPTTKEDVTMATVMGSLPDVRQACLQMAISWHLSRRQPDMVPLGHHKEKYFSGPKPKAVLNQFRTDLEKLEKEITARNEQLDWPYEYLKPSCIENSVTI
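Purified human 12hLO (150 nM final) in 25 mM Hepes, 0.01% Triton X-100, pH 7.0 was preincubated 15 min at room temperature with compound. Then 40 uM arachidonic acid was added, 30 min. Hydroperoxide was read by Fe-XO absorbance ratio 573/405 nm.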
DT40 TDP1 CPT: DT40-hTDP1 cell growth loss with CPT; chicken DT40 Tdp1-/-;hTDP1 cells + 20 nM CPT, ATP luminescence, 48 h; Potency, µM (top dose mostly 46.2 µM), without a hit: at the highest dose activity change, negative = growth inhibition, most hits filed as inhibitors; 12% of 420,000 active; also: potency is read from the fitted curve at half-maximal effect; nearly all actives have a fitted effect of over 55% in size
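Chicken DT40 Tdp1-/- cells complemented with human TDP1, 400 cells/well, exposed to compounds plus 20 nM camptothecin for at least 48 h at 37 C; viability read as ATP content by CellTiter-Glo luminescence.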
HT1080 IDH1KD tx: toxicity to HT-1080 IDH1 knockdown cells (counter line). HT-1080 IDH1 knockdown viability, ATP luminescence, 48 h. Potency, µM (series often up to 46.1 µM), inactives show top-dose activity, negative = toxicity, hits mostly cytotoxic. 2% of 360,000 active. AID 686971;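 also: potency is read from the fitted curve at half-maximal effect; 0% = DMSO wells and -100% = cell-free medium wells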
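Viability of IDH1-knockdown HT-1080 fibrosarcoma cells was assessed by CellTiter-Glo after 48 h at 37 °C with titrated compound; concentration-effect curves were classified by fit quality and response size.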
HT1080NT lethal: kills 2HG-producing HT-1080-NT fibrosarcoma cells | HT-1080-NT fibrosarcoma viability, CellTiter-Glo ATP luminescence, 48 h | Potency, µM (highest dose often 46.1 µM), inactives show at the top dose activity, negative = less viability, hits mostly cytotoxic | 1.6% of 360,000 active | AID 686970;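 also: NT is the 2HG producing partner of a matched IDH1 knockdown line; potency is read from the fitted curve at half-maximal effect; 0% = DMSO-treated cells and -100% = media-only wells without cells; nearly all actives have a fitted effect of over 55% in size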
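Compounds were tested in concentration-response format on HT-1080-NT cells for 48 hours at 37 degrees C. Cell viability came from CellTiter-Glo luminescence; curves were classified by r2, response magnitude and activity.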
TDP1 cell noCPT: qHTS for Inhibitors of human tyrosyl-DNA phosphodiesterase 1 (TDP1): qHTS in cells in absence of CPT. Potency, µM (top dose mostly 46.2 µM), for the others: top-dose activity change, negative = growth inhibition, hits mostly inhibitors. 15% of 420,000 active. DT40 Tdp1-/- hTDP1 cells, no CPT, ATP luminescence, 48 h; also: potency is read from the fitted curve at half-maximal effect; nearly all actives have a fitted effect of over 55% in size
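Readout: luminescence from CellTiter-Glo after 30 min in the dark at RT. Cells: DT40 Tdp1-/- with stable hTDP1, 400/well. Exposure: compounds alone, ≥48 hr, 37 °C.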
The depositor's hits bear a star; ? = inconclusive; · = no result shown; [ ] = dose if it differs, or a comment. Unless noted, calls follow the shape of the dose curve; as a rule, active = well fitted curve in the direction sought with a large enough effect; inconclusive = small, poorly fitted or top-dose-only effect, or another doubt; inactive = no such curve, though single readings can be large; an effect the other way counts as inactive or inconclusive. Unless noted, % is scaled to controls: 0 for no effect and ±100 for the full control effect.

SMILES | IL-1B inflam inh | ALOX12 inh | DT40 TDP1 CPT | HT1080 IDH1KD tx | HT1080NT lethal | TDP1 cell noCPT
Cc1ccc(CC(=O)Nc2cccc(-c3nnc4n3CCCC4)c2)cc1 | · | 40% | · | · | · | ·
COC(=O)c1ccccc1NC(=O)COC(=O)c1ccco1 | 9 | -22% | 7% | 2% | 5% | -6%
COc1ccc(CNC(=O)c2cnn(-c3ccc(C)cc3)c2C2CCN(C(=O)OC(C)(C)C)CC2)cc1 | · | -27% | 9.2µM* | · | · | 21µM*
COc1ccccc1CNc1ccc2c(c1)CCC2 | -60* | 0% | 4.6µM* | -8% | -14% | 10µM*
CN(C)CCN(C(=O)c1ccc2ccccc2c1)c1nc2ccc(F)cc2s1 | -19 | · | -19% | -1% | 3% | -21%
COc1cccc(CNC(=O)Cc2ccc(-c3ccccc3)cc2)c1 | 22 | 22% | ? | 18µM* | ? | 21µM*
O=C(NCc1ccccn1)C1c2ccccc2C(=O)N(Cc2ccccc2)C12CCCC2 (stereo not drawn) | · | 8% | · | · | · | ·
O=c1[nH][nH]c2c1[C@H](CCc1cccc(Cl)c1)O[C@H](CCc1ccccc1)C2 | 0 | -9% | ? | -22% | -6% | 18µM*
COc1cc(OC)c(NS(=O)(=O)c2ccc(Cl)c(C(=O)OC(C)C(=O)N3CCCC3)c2)cc1Cl (stereo not drawn) | -2 | -19% | 18µM* | ? | -3% | 21µM*
O=C(NCc1c[nH]c2ncccc12)c1ccccc1 | · | 2%[176 µM] | · | · | · | ·
O=C1N/C(=N/N=C/c2ccccc2O)SC1Cc1ccc(F)cc1 (stereo not drawn) | 132 | 29% | 0.18µM* | 23µM* | ? | 0.029µM*
CN(C1CCOCC1)C1CCN(S(=O)(=O)c2ccccc2)CC1 | · | 11% | · | · | · | ·
CCc1ccc2nc(N(CCN(C)C)C(=O)c3ccc4ccccc4c3)sc2c1 | -54* | · | ? | -2% | -17% | -18%
COc1ccc(NC(=O)c2ccc(C)cc2Cl)c([N+](=O)[O-])c1 | -30 | 10% | -9% | 3%[9.24 µM] | ? | -9%
CCOC(=O)c1c(C)nc2c(c1-c1ccc(OC)c(OC)c1)C(=O)c1ccccc1-2 | 1 | 0%[57.4 µM] | 23µM* | 6% | -7% | ?
COc1ccccc1N(C)S(=O)(=O)c1ccc(Cl)c(C(=O)NNC(=O)c2ccccc2O)c1 | 112 | 3% | ? | -1% | -4% | ?
COc1ccc(/C=N/Nc2nncc3ccccc23)c(OC)c1 | -16 | 2% | 26µM* | 12% | 8% | ?
O=C(c1ccc(S(=O)(=O)N2CCCCC2)cc1)N1CCN(CCN2C(=O)c3cccc4cccc(c34)C2=O)CC1 | -3 | -10% | 13µM* | -3% | 3% | 12µM*
CC1(C)Oc2ccc3ccc(=O)oc3c2/C(=C/Nc2ccc(O)cc2)C1=O | -81* | -28% | -21% | -19% | ? | ?
O=C(/C=C/c1cccs1)OCC(=O)c1ccc2c(c1)-c1ccccc1C2 | · | -7% | · | · | · | ·
COc1cc(C(=O)NCCc2c[nH]c3ccccc23)ccc1OCc1c(C)noc1C | -77* | 0% | ? | -11% | -18% | 18µM*
CS(=O)(=O)N1CCC2(CC1)CN(Cc1ccncc1)Cc1ccccc1O2 | · | 5%[6.33 µM] | · | · | · | ·
O=C(CNc1ccc2ccccc2c1)N/N=C/c1ccc(C(=O)O)cc1 | -2 | 1% | -2% | -4% | 1% | 2%
COc1ccccc1C(=O)NCC(=O)N=Nc1c(O)n(C(C)C)c2ccccc12 | -7 | -2% | ? | 4% | -3% | 18µM*
CCOc1ccc(Oc2cc(NC(=O)c3ccco3)cc([N+](=O)[O-])c2)cc1 | -18 | 0% | -22% | -7% | -6% | 16µM*
SMILES | IL-1B inflam inh | ALOX12 inh | DT40 TDP1 CPT | HT1080 IDH1KD tx | HT1080NT lethal | TDP1 cell noCPT
CCc1ccc(OC(=O)c2ccc(C)cc2)cc1 | · | -20% | · | · | · | ·
CCCn1c(SCC(=O)c2cc(OC)ccc2OC)nnc1C(C)C | -20 | ? | 16µM* | 2% | 8% | ?
Cc1ccccc1N=C1NC(=O)/C(=C/c2cccn2C)S1 | -1 | ? | 16µM* | -27% | -29% | 23µM*
CCCNC(=O)C(Cc1ccc(Cl)cc1)NC(=O)c1ccc(-c2ccccc2)cc1 (stereo not drawn) | -7 | 6% | 8.2µM* | 10% | -1% | 6.5µM*
O=C(Nc1ccc(Cl)cn1)c1ccc(Br)c(S(=O)(=O)N2CCCCC2)c1 | -7 | 14% | 23µM* | 16% | 1% | ?
CC1CCN(c2oc(-c3cccs3)nc2S(=O)(=O)c2ccccc2)CC1 | · | -18% | ? | · | · | 21µM*
Nc1ccc(S(=O)(=O)c2cc(O)c3ccccc3c2O)cc1 | -112* | ? | 1.5µM* | -8% | -3% | 2.3µM*
CCCCCNC(=O)C(c1ccc(C(F)(F)F)cc1)n1c(=O)c(-c2ccco2)nc2ccccc21 (stereo not drawn) | 59 | 45µM* | ? | -24% | ? | 18µM*
O=C(NCc1ccc(Cl)cc1)c1cnc2sc(N3CCCC3)nn2c1=O | · | -14% | ? | · | · | ?
CN(C)S(=O)(=O)c1ccc(C(=O)Nc2nc(-c3cc4ccccc4o3)cs2)cc1 | -1 | -6% | 10µM* | ? | ? | 2.9µM*
CC(=O)Nc1cccc(-c2ccnc3c2CC(C(=O)NCCN(C)C)O3)c1 (stereo not drawn) | 16 | -1% | -26% | 3% | 9% | -1%
COc1cccc(-c2cc(C(=O)N3CCN(c4ncccn4)CC3)c3ccccc3n2)c1 | ? | ? | ? | -22% | -25% | 23µM*
COc1ccccc1NC(=O)CSc1nc(C)cc(C)c1C(=O)Nc1ccccc1 | · | 32% | · | · | · | ·
COc1ccc(Nc2ncnc3c2cnn3-c2cc(Cl)ccc2C)cc1OC | · | -29% | 21µM* | · | · | ?
COc1ccc(CCn2c(C)nc3c(c(=O)c4ccccc4n3C)c2=O)cc1 | -18 | ? | ? | ? | ? | 5.8µM*
CCCCCCCCNCCS(=O)(=O)NC1CCCCC1 | -70* | ? | ? | -15% | -13% | ?
COCCNC(=O)c1cc(S(=O)(=O)N2CCC3(CC2)OCCO3)ccc1F | -12 | -15% | -17% | 0% | 3% | -17%

Bioassay records deposited in PubChem by National Center for Advancing Translational Sciences (NCATS).
